Screening data as filed in PubChem BioAssay.
aSyn 5UTR act = Activators via SNCA 5'UTR binding, MLPCN. alpha-synuclein 5'UTR reporter, activators screen. activity score, % (tested at 7.5 µM), hits read low. AID 1814. 300,000 tested, 7.1% active; in the data active = activity score below about -60%
Numbers without * were called inactive. This is one part of a sample in which hits are shown more often than they occur.

SMILES | aSyn 5UTR act
COc1cc(OC)cc(-c2nc3cc(C)ccc3o2)c1 | -215.8*
Cc1cc(C)cc(N=c2c([N+](=O)[O-])nn(-c3cccc(Cl)c3)n2O)c1 | -65.5*
Cc1cc(-c2sccc2Br)nc(-n2cccc2)n1 | -86.8*
COc1ccc(NC(=O)Nc2nnc(-c3ccco3)s2)cc1 | -108.3*
Cc1ccc(C(=O)Nc2nccs2)cc1 | -124.0*
Cc1ccc(-n2sc3ccccc3c2=O)cc1 | -121.2*
O=C(c1ccco1)N1CCN(Cc2ccccc2Br)CC1 | -78.0*
O=C(Nc1cccc(F)c1)N1CCC(c2ccccc2)CC1 | -109.2*
O=C(NCC1CCCO1)c1ccccc1-c1nc(-c2ccc(Cl)cc2)no1 (stereo not given) | -73.9*
CC(C)(C)C(=O)/C=C/c1ccc(Oc2ccccc2)cc1 | -155.5*
O=C(NC(=S)Nc1ccc2c(c1)OCCO2)c1cccc(Br)c1 | -301.6*
O=c1c2ccccc2sc2ccc(Cl)cc12 | -106.0*
COc1cc(C=O)ccc1OCCOc1ccccc1[N+](=O)[O-] | -102.6*
CC1CCCCN1S(=O)(=O)c1ccc(C(=O)N(CCCN(C)C)c2nc3ccc(Br)cc3s2)cc1 (stereo not given) | 67.0
O=C(CCCc1ccccc1)c1ccccc1 | -104.9*
CCOC(=O)c1cc(C(=O)Nc2ccccc2F)nn1C | -159.2*
CCCN1C(=O)/C(=C2\SC(N3CCCCC3)=NC2=O)c2ccccc21 | -158.8*
CCCC(=O)Nc1nnc(-c2ccc3c(c2)OCO3)s1 | -141.4*
Fc1ccc(NC(=S)Nc2cccc3ccccc23)cc1 | -84.1*
COc1ccc(Nc2cccc3ccccc23)cc1 | -72.4*
CCOC(=O)c1ccc(NC(=O)C2C3CCC(C3)C2C(=O)O)cc1 (stereo not given) | -61.6*
O=C(Nc1ccc(N2CCCCC2)cc1)c1ccc([N+](=O)[O-])o1 | -214.2*
O=C(N/N=C/c1ccsc1)c1c[nH]c2ccccc12 | -125.9*
Cc1csc(NC(=O)CCCc2cccs2)n1 | -77.1*
O=C(/C=C/c1ccc([N+](=O)[O-])cc1)Nc1cccnc1 | -149.5*
SMILES | aSyn 5UTR act
O=C(NNC(=O)c1ccccc1OCc1ccc(F)cc1)c1ccccc1O | 67.5
N/C(=N\OC(=O)COc1ccc(Cl)cc1Br)c1cccnc1 | -157.1*
CC(=O)c1c(C)oc2ccc(OCc3ccccc3)cc12 | -70.5*
COc1ccc(C(=O)Nc2ccc3[nH]ccc3c2)cc1 | 66.4
CCCN1CCN(c2ncnc3c2nnn3Cc2ccccc2)CC1 | -69.3*
Cc1ccc(C(=O)/C=C/c2ccc3c(c2)OCCO3)c(O)c1 | -181.1*
O=C(NC(=S)Nc1ccc(CN2CCOCC2)cc1)c1ccco1 | -117.2*
COc1cc(C)ccc1OCCOc1c(C)cccc1Cl | -108.2*
CCc1ccc(CNc2ccc3c(c2)ncn3C(C)(C)C)cc1 | -156.0*
C/C(=C\C(=O)c1ccc(C)o1)Nc1ccc2c(c1)OCO2 | -170.3*
CC1OC(Nc2ccc(N=Nc3ccccc3)cc2)C(O)C(O)C1O (stereo not given) | -63.2*
CN(Cc1ccsc1)C(=O)CCc1nnc(CCCc2ccccc2)o1 | -118.6*
COc1c(OC(C)=O)ccc(/C=C/c2ccc3cccc(OCc4ccccc4)c3n2)c1[N+](=O)[O-] | -128.8*
COC(=O)/C(C#N)=C/c1c[nH]c2ccccc12 | -96.4*
CCC1CCC(NC(=O)Nc2cccc(OC)c2)CC1 (stereo not given) | -192.7*
CN(C)S(=O)(=O)c1ccc(C(=O)Nc2nc(-c3cccs3)cs2)cc1 | -99.3*
Nc1cc(-c2ccc(Cl)cc2)nn1-c1ccccc1 | -138.2*
Cc1ccc(C(=O)Cc2cc3ccccc3oc2=O)c(C)c1 | -129.8*
CC(C)(C)SCCNC(=O)c1ccccc1 | -117.4*
COCCCNC(=O)/C=C/c1ccc(Cl)cc1Cl | -84.6*
CC1CC1C(=O)Nc1nc(-c2cccs2)c(-c2cccs2)s1 (stereo not given) | -70.9*
COc1cc2ccccc2cc1C(=O)Nc1ccc(Cl)cn1 | -111.1*
Cn1c(O)c(C=Nc2ccc(Br)cc2)sc1=O | -173.0*
Cc1cnc(NC(=O)c2ccc(-c3nc4ccccc4s3)o2)s1 | -83.7*
Clc1ccc(-c2nc3ccncc3[nH]2)cc1 | -100.5*
SMILES | aSyn 5UTR act
Cc1ccc(N/N=C2\CS(=O)(=O)N(C)c3ccsc32)cc1 | -149.3*
O=C1Nc2ccccc2/C1=C/c1cnc(-c2ccccc2)[nH]1 | -78.4*
CN(C)c1ccc(C(=S)NC2CCCCC2)cc1 | -111.2*
O=C(CCCOc1ccc(Cl)cc1Cl)Nc1ccccc1C(=O)O | -83.2*
COCC(C)N1CCC(Oc2cccc(C(=O)NCCc3ccccc3)c2)CC1 (stereo not given) | -71.8*
COc1ccc2nc(SCC(=O)Nc3cc(C)on3)c(C#N)cc2c1 | -102.8*
CC(=O)Nc1ccc(-c2csc(NC(=O)C3=COCCO3)n2)cc1 | -114.7*
COc1ccc(/C=N\NC(=O)C2CCCC2)cc1Br | -95.1*
CC(=O)Nc1cccc(NC(=O)c2ccc(COc3ccccc3)cc2)c1 | -142.4*
CCOC(=O)c1ccc2nc(C)c(C)nc2c1 | -88.2*
O=C(Nc1ccccn1)c1cc2ccccc2cc1O | -103.8*
COc1cccc(OC)c1C(=O)Nc1ccc2c(c1)Cc1ccccc1-2 | -105.5*
Cc1nc(C(F)(F)F)ccc1C(=O)Nc1ccc2ccccc2n1 | -94.3*
O=C(c1cc(COc2ccc3c(c2)CCCC3)on1)N1CCCC1 | -118.1*
Oc1c(N=Nc2ccccn2)ccc2ccccc12 | 73.7
O=C(COC(=O)c1ccccc1[N+](=O)[O-])c1ccc(C2CCCCC2)cc1 | -75.9*
O=C(Nc1ccccc1N1CCCC1)c1ccc([N+](=O)[O-])o1 | -112.2*
O=C1c2ccccc2NC(c2ccccc2O)N1c1ccc(F)cc1 (stereo not given) | -97.7*
COc1cccc(-c2nc(=S)c3c(n2Cc2ccco2)CCCC3)c1 | -88.9*
CC(C)(C)C(=O)Nc1nnc(SCc2cccc(F)c2)s1 | -174.1*
COC(=O)C(C)N1C(=O)S/C(=C/c2cc(C)n(C(C)C)c2C)C1=O (stereo not given) | -127.2*
CCOc1ccc(NS(=O)(=O)c2cc(OC)ccc2OC)cc1 | -90.8*
COc1cc(C=C(c2nc3ccccc3s2)c2nc3ccccc3s2)cc(OC)c1O | -98.0*
c1ccc(-c2nnc(-c3ccncc3)nc2-c2ccccc2)cc1 | -105.1*
O=C(Nc1nccs1)c1sc2cc(Cl)ccc2c1Cl | -115.2*
SMILES | aSyn 5UTR act
NC(=O)c1ccsc1NC(=O)COc1ccccc1 | -136.5*
Brc1ccc2nc(-c3cccs3)c(NCC3CCCO3)n2c1 (stereo not given) | -174.9*
Cc1ccc(C2=NN(S(C)(=O)=O)C(c3cccs3)C2)cc1 (stereo not given) | -146.0*
O=C1CCCc2c1sc1nc3n(c(=O)c21)CCCCC3 | -106.8*
Cc1nc(NCCc2ccc(S(N)(=O)=O)cc2)c2c3c(sc2n1)CCC3 | -116.3*
Brc1ccc(-c2nnc(Cc3ccccc3)o2)cc1 | -169.1*
O=C(c1ccccc1)c1cnc(Nc2ccccc2Cl)s1 | -95.8*
COc1cccc(NC(=O)n2nc(N)cc2-c2ccc(Cl)cc2)c1 | -69.2*
O=C(OC(c1ccccc1)c1nccc2ccccc12)c1cccc([N+](=O)[O-])c1 (stereo not given) | -78.7*
Cc1ccc(-c2nc3ccccc3o2)cc1NC(=O)c1ccc2c(c1)OCO2 | -150.8*
NC(=O)c1c(/N=C/c2cccnc2)sc2c1CCCC2 | -101.5*
CCc1ccc(-c2cc(C(=O)Nc3c(C)n(C)n(-c4ccccc4)c3=O)c3ccccc3n2)s1 | -68.3*
O=C(c1ccco1)N1CCN(c2ccc(Cl)cc2)CC1 | -130.4*
